Screens as filed in PubChem BioAssay.
Rows were chosen to be rich in hits. Some 2.4% of all compounds tested hit in one or more screens of this group.
TDP1 inh: blocks human tyrosyl-DNA phosphodiesterase 1 | Q9NUW8 | recombinant TDP1, AlphaScreen DNA substrate cleavage | Potency, µM (top dose mostly 130 µM), usual class: inhibitors | actives 0.28% (n = 350,000) | AID 485290; further: nearly all actives have a fitted effect of over 40% in size
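Here, a 5' biotin and 3' phosphotyrosine-FITC DNA oligonucleotide reports Tdp1 activity: intact substrate bridges AlphaScreen beads, while cleavage leaves a 3' phosphate and drops signal. All incubations at room temperature.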
PTAP TSG101 blk: blocks PTAP/TSG101 interaction to inhibit HIV-1 budding. Q99816. 340,000 tested, under 10 active. Fluorescence polarization, FITC-PTAP peptide / Tsg101 binding. Potency, µM (doses to about 115 µM), actives largely listed as inhibitors; active means well fitted inhibition curve with a large enough effect in the main read-out, with a control signal flat, not every such curve was filed as active; inconclusive means small, poorly fitted or top-dose-only effect, or effect the other way, or a change in a side signal; inactive means no such curve, though single readings can be large or run the other way
Target sequence (Q99816 whole entry, looked up): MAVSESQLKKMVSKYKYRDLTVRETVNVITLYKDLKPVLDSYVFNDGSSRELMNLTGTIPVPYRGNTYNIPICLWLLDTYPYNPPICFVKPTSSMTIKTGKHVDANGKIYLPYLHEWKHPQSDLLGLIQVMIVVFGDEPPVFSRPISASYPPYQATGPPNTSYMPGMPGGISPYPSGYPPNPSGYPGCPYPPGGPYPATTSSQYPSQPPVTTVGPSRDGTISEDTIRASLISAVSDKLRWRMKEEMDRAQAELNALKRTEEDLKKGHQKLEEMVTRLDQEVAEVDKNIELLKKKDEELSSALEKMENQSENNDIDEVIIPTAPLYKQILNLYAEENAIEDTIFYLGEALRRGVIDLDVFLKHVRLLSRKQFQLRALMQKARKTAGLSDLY
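FP read-out: FITC-PTAP peptide, 50 nM final, binding Tsg101 binding domain, 10 uM final; 20 min, r.t.; 10 mM HEPES pH 7.5, 0.15 M NaCl, 0.01% Tween 20, 3 mM EDTA, 0.1 mM TCEP.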
Rango complex inh: prevents formation of the Rango-importin beta complex; Q14974; Potency, µM (doses to about 92.2 µM); actives 0.031% (n = 340,000); Rango CFP/YFP FRET sensor + importin beta, 45 min; AID 540263; calls by dose curve; further: nearly all actives have a fitted effect of over 15% in size
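Inhibition scored from the CFP 486 nm/YFP 530 nm FRET ratio 45 min after adding 0.125 microM importin beta to 50 nM Rango biosensor preincubated 5 min with compound (room temperature, PBS with DTT, Tween-20, BSA). No-importin wells as positive control.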
Rango dissoc inh: inhibitors of RanGTP-induced Rango-importin beta complex dissociation; O95149+P62826; Biochemical FRET Rango-importin beta, RanGTP-induced dissociation; Potency, µM (doses to about 46.1 µM); actives 0.071% (n = 340,000); calls by dose curve; further: nearly all actives have a fitted effect of over 45% in size
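FRET read at 45 min, room temperature: inhibitors block the CFP/YFP signal rise when RanGTP (0.6 uM Ran, 2 mM GTP, 0.2 uM RCC1) frees Rango (0.1 uM) from importin beta (0.25 uM). Pre-read after 5 min compound exposure flags interference.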
ClpP mod: qHTS Assay for Activators of ClpP | Potency, µM (highest dose often 57.5 µM) | ATP-dependent Clp protease proteolytic subunit (Bacillus subtilis (strain 168)), P80244 | purified B. subtilis ClpP, FRET peptide cleavage, 20 min | actives 1.9% (n = 340,000); active means well fitted falling curve with a large enough effect; inconclusive means small, poorly fitted or top-dose-only effect; inactive means no such curve, though single readings can be large or run the other way; further: the source files actives as falling curves though it sought activators and does not explain the sign; nearly all actives have a fitted effect of over 65% in size
Target sequence (P80244 whole entry, looked up): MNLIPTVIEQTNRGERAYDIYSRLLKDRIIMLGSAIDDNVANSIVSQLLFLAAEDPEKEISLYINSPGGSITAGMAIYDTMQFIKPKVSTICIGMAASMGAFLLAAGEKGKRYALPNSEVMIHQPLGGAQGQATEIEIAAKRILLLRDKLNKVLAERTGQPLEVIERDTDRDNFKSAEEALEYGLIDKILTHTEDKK
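Buffer: 100 mM Tris/HCl pH8, 100 mM KCl, 0.05% low protease BSA, 2.5% glycerol, 0.01% Tween-20. ClpP 10 microg/mL final; 20 min RT; delta FRET normalized to ADEP and DMSO controls.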
ALOX12 inh: inhibitors of human 12S-lipoxygenase ALOX12; purified 12hLO, xylenol orange hydroperoxide absorbance; Potency, µM (top dose mostly 108 µM), actives largely listed as inhibitors; actives 1.1% (n = 580,000); AID 1671190
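Hydroperoxide product was detected by ferrous iron/xylenol orange as the 573 to 405 nm absorbance ratio. Arachidonic acid at 40 uM (final) was turned over for 30 min at room temperature by 150 nM human 12hLO, pH 7.0 Hepes buffer, after 15 min compound preincubation.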
Hits are given with their value; i = inactive; ? = inconclusive; nt = no result given; ! = repeats disagree; [ ] = dose if it differs, or a comment. Unless noted, the call rests on the fitted dose curve; in most records, active means well fitted curve in the direction sought with a large enough effect; inconclusive means small, poorly fitted or top-dose-only effect, or another doubt; inactive means no such curve, though single readings can be large; an effect the other way counts as inactive or inconclusive.

SMILES	TDP1 inh	PTAP TSG101 blk	Rango complex inh	Rango dissoc inh	ClpP mod	ALOX12 inh
Cc1ccc2c(c1)c1c3n2CCN(C(=O)C2CC2)C3CCC1 (configuration not stated)	i	i	?	i	?	?
Cc1ccc(C2=NCC(C)n3c2c2ccccc2[n+]3[O-])cc1 (configuration not stated)	nt	nt	nt	nt	nt	i
O=C(Nc1ccc(F)c(Cl)c1)c1nc2ccccc2nc1N1CCCCC1	nt	nt	nt	nt	nt	i
O=C(NC(=S)NC1CCS(=O)(=O)C1)c1ccccc1 (configuration not stated)	i	i	i	i	i	i
CCc1ccccc1N1CSC2=C(C#N)C(c3cc(OC)c(OC)cc3OC)CC(=O)N2C1 (configuration not stated)	i	i	i	i	i	?
Cc1ccc(/C=c2\sc3nc(-c4cccnc4)nn3c2=O)cc1	i	i	i	i	14.1µM	i
CC1C(=O)N(Cc2cn(Cc3ccco3)nn2)CCS(=O)(=O)N1Cc1ccc(-c2ccc(Cl)c(Cl)c2)cc1 (configuration not stated)	nt	nt	nt	nt	i	i
CC(C)c1ccc(C2NC(=O)NC3=C2CCc2ccccc23)cc1 (configuration not stated)	i	i	i	i	28.2µM	?
Oc1ccc(C=NNC(=S)Nc2ccc(F)cc2)c(O)c1	nt	i	?	?	nt	40µM
Cc1ccc(C(=O)NC(=S)Nc2ccc3c(c2)OCCO3)c(C)c1	i	i	i	i	i	13µM
O=C1CC(c2ccccc2)N(Cc2ccncc2)CCCN(CC2CCCCC2)CCN1 (configuration not stated)	nt	nt	nt	nt	nt	i
O=C1CC(c2ccc(O)c(O)c2)Oc2cc(O)cc(O)c21 (configuration not stated)	i	i	i	i	i	6.3µM
COc1ccccc1N(C)c1cc2c(c3c1ccn3C)C1CCC2C1 (configuration not stated)	nt	nt	nt	nt	32µM	40µM
CN(C)C(=O)c1cccnc1OC1CCN(S(=O)(=O)c2ccc(F)c(Cl)c2)C1 (configuration not stated)	nt	nt	nt	nt	nt	i
O=C(NC(=S)NC1CCCCC1)c1ccccc1	i	i	i	i	i	35.5µM
CCc1nc(N)c(C#N)c(-c2ccccc2OC)c1C	i	i	i	i	28µM	i
CC1CCCCN1S(=O)(=O)c1ccc2c(c1)c(=O)n(CC(=O)N1CCCCCC1)c(=O)n2C (configuration not stated)	nt	nt	nt	nt	nt	i
CC(C)(C)c1ccc(C(CC(=O)O)NC(=O)c2cccc(F)c2)cc1 (configuration not stated)	nt	nt	nt	nt	nt	i
CCC1(C)Cc2ccccc2-c2nc(NCCO)n(-c3ccccc3)c(=O)c21 (configuration not stated)	i	i	i	i	i	?
O=C(Nc1ccc2c(c1)C(=O)N(CC1CCCO1)C2=O)c1cccc(Br)c1 (configuration not stated)	i	i	i	i	31.6µM	i
CN(Cc1cccnc1)c1nc2c(c(=O)[nH]1)CCN(Cc1cccc(C#N)c1)CC2	nt	nt	nt	nt	nt	i
Cc1ccc(C(=O)Nc2ncn(CC(=O)NCc3ccccc3C)n2)cc1	nt	nt	nt	nt	nt	i
O=C(C1=Cc2cc(Cl)ccc2OC1)N1CCN(S(=O)(=O)c2cc(F)ccc2F)CC1	nt	nt	nt	nt	nt	40µM
O=C(CCc1ncc(-c2ccc(F)cc2F)o1)Nc1cc(F)cc(F)c1	nt	nt	nt	nt	nt	i
COc1ccc(Oc2c(C)oc3c(CN4CCOCC4)c(O)ccc3c2=O)cc1	i	i	i	i	31.6µM	i
SMILES	TDP1 inh	PTAP TSG101 blk	Rango complex inh	Rango dissoc inh	ClpP mod	ALOX12 inh
CC1(C)CC(=O)c2c(nc3ccccc3c2N)C1	i	i	i	i	32µM	i
COc1ccc(-c2ccc3c(c2)[C@@H]2C[C@H](N(C)C(=O)C(C)(C)C)[C@H]([C@H](C)O)C(=O)N2CC3)cc1	nt	i	i	i	i	11µM
O=[N+]([O-])c1cc(/C=N/n2c(-c3ccncc3)n[nH]c2=S)ccc1Cl	i	i	i	i	nt	i
CCN1CCCC1CNC(=O)CCCNc1nc(Cl)nc2nc[nH]c12 (configuration not stated)	nt	nt	nt	nt	nt	i
Cc1ccc(OCC(=O)N(C)CC(=O)NCc2ccco2)c(Br)c1	31.6µM	i	i	i	i	?
Cc1cc(-c2n[nH]c(=S)n2/N=C/c2ccc(Cl)c([N+](=O)[O-])c2)n[nH]1	i	i	i	i	i	40µM
CC(C)Cn1cc(NC(=O)N2CCN(c3cccc(C(F)(F)F)c3)CC2)c2ccccc2c1=O	i	nt	nt	nt	i	i
COc1ccc(OC)c(-c2nc3ccc(-c4ccc(OC)c(OC)c4OC)cc3o2)c1	nt	nt	nt	nt	nt	i
CC(=O)c1c(O)c(C)c(-c2ccccc2)n(-c2ccccc2)c1=O	i	i	i	i	22µM	?
CC(C)C1Cc2[nH]c(=O)c(C(=O)O)cc2CO1 (configuration not stated)	i	i	i	i	35µM	?
